A selection: hits, their analogues and other compounds. The true share with any hit is near 3.8%.
HepG2 tox = kills HepG2 cells in TGF-b inhibitor counter-screen; HepG2 CAGA-GFP viability, ATP luminescence, 18 h; Potency, µM (highest dose often 46.1 µM), for inactives: at the highest dose activity change, negative = cytotoxicity, most hits filed as cytotoxic; 0.76% of 410,000 active
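CellTiter-Glo luminescence gave cytotoxicity after 18 hours at 37 degrees C. The cells were HepG2 CAGA-GFP in 1% FBS DMEM, stimulated with 500 pg/mL TGF-beta after compound addition. %Activity was normalised to no-cell wells (complete cell-killing) and DMSO (no toxicity), and curves were fitted and classified.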
ATXN viability = cell viability loss in ATXN counter-screen. S2 cells (HEK-293 line with an ATXN2-luciferase reporter) viability, CellTiter-Fluor protease fluorescence, 24 h. Potency, µM (top dose mostly 56.7 µM), usual class: cytotoxic. 0.49% of 400,000 active. AID 651635; further: nearly all actives have a fitted effect of over 40% in size
A549 tox = kills or reduces viability of A549 cells in Nrf2 counter-screen; A549 ARE-Fluc cells, CellTiter-Fluor viability, 18-24 h; Potency, µM (highest dose often 46 µM), without a hit: top-dose activity change, negative = cytotoxicity, actives largely listed as inhibitors; 0.16% of 390,000 active; further: on the % scale 0 is the no-effect control and ±100 the full control effect
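Cytotoxicity counterscreen: CellTiter-Fluor fluorescence was measured in A549 ARE_Fluc cells after 18-24 h of compound exposure in a concentration series. The subsequent BugLite luminescent read reports ARE-luciferase activity.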
TGFb inhibitor = TGF-b pathway inhibition. AID 588855. Potency, µM (top dose mostly 46.1 µM), inactives show at the top dose activity, negative = inhibition, actives largely listed as inhibitors. HepG2 CAGA-GFP TGF-b/SMAD3 reporter, GFP fluorescence, 18 h; TGF-beta stimulated, 500 pg/mL final. 1.2% of 410,000 active; further: on the % scale 0 is the no-effect control and ±100 the full control effect; nearly all actives have a fitted effect of over 65% in size
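Smad-responsive CAGA-GFP expression was quantified in HEPG2 cells exposed to compounds and 500 pg/mL final TGF-beta for 18 h at 37 degrees C; unstimulated wells defined full inhibition.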
Nrf2 inh = inhibitors of Nrf2 signaling | AID 504444 | 2.1% of 360,000 active | A549 ARE-Fluc reporter, luciferase luminescence, 18-24 h | Potency, µM (highest dose often 46 µM), for the others: at the top dose activity change, negative = inhibition, usual class: inhibitors; further: on the % scale 0 is the no-effect control and ±100 the full control effect; nearly all actives have a fitted effect of over 60% in size
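In this cell-based qHTS, ARE-driven firefly luciferase in A549 cells reports Nrf2 activity; the luminescent signal after BugLite lysis is the measured value, with a prior CellTiter-Fluor read for cell health.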
ATXN2 expr inh = reduces ATXN2 reporter expression in HEK-293 cells; HEK-293 ATXN2-luciferase reporter, luminescence, 24 h; Potency, µM (top dose mostly 57 µM), for inactives: top-dose activity change, negative = inhibition, usual class: inhibitors; 0.72% of 360,000 active; AID 1745845; further: on the % scale 0 is the no-effect control and ±100 the full control effect; nearly all actives have a fitted effect of over 55% in size
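qHTS (up to 57 uM final) was run with 24 h compound exposure of reporter cells at 37 °C. Each well was multiplexed: SteadyGlo luminescence measured ATXN2-luciferase expression after a fluorogenic Gly-Phe-AFC viability readout (25 uM final).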
* marks the source's active call; other numbers are inactive results; i = inactive; u = inconclusive; x = no result given; [ ] = remark or other dose. The call rests on the fitted dose curve; in most records, active means well fitted curve in the direction sought with a large enough effect; inconclusive means small, poorly fitted or top-dose-only effect, or another doubt; inactive means no such curve, though single readings can be large; an effect the other way counts as inactive or inconclusive. Potency means the concentration at half of the fitted maximal effect.

SMILES	HepG2 tox	ATXN viability	A549 tox	TGFb inhibitor	Nrf2 inh	ATXN2 expr inh
CC(=O)N1CCc2c(sc3c2c(=O)n(Cc2ccccc2)c(=O)n3Cc2ccccc2Cl)C1	-17.9%	i	u	-17.9%	18.4µM*	7.2%
C=CC(=O)Nc1ccc(CN2C(=O)N(c3c(Cl)c(OC)cc(OC)c3Cl)Cc3cnc(NCCCCN(CC)CC)nc32)cc1	-82.9%	11.2µM*	u	u	-22.3%	u
CN(C(=O)c1ccc(NC(=O)Cc2cccc(NC(=O)C3CCN(C(=O)C4CCCC4)CC3)c2)cc1)C1CC1	-16.7%	i	-5.5%	-14.7%	-8.1%	7.8%
CC1CCC(NC(=O)c2ccc(CSc3nc4ccncc4n3Cc3ccc(F)cc3)cc2)CC1 (centres undefined)	-30.0%	u	-18.6%	3.55µM*	u	u
COC(=O)c1c(-c2cccs2)csc1NC(=O)c1ccc(C)cc1	-31.3%	x	0.2%	-15.3%	u	x
O=C(CCl)N(Cc1ccccc1)c1ccccc1	12.6µM*	i	1.0%	12.6µM*	-8.9%	0.1%
COc1cccc(N2CC(NC(=O)COc3ccc4ccccc4c3)CC2=O)c1 (centres undefined)	-18.0%	x	10.9%	-14.1%	x	x
O=C(Cc1nc2ccccc2[nH]1)N1CCC(n2c(C3CCC3)nc3cccnc32)CC1	x	i	x	x	x	x
Cc1ccc(-c2cc(-c3ccccc3)no2)c(O)c1	-21.3%	i	7.3%	4.9%	11.6%	49.9%
CC(=O)NC(CC(=O)NNC(=O)C(C)Oc1ccccc1F)c1ccccc1 (centres undefined)	4.7%	i	-5.9%	-9.8%	18.2%	9.1%
CCCCn1c(=N)n(CC(O)COc2ccc(C)cc2)c2ccccc21 (centres undefined)	12.6µM*	x	-3.8%	u	1.5%	x
CC(=O)c1cccc(NS(=O)(=O)c2ccc3[nH]c4c(c3c2)CCCCC4)c1	-90.0%	u	-17.6%	u	16.4µM*	u
Cn1c(-c2ccccc2)c(C(=O)CCl)c2ccccc21	-55.4%	7.52µM*	3.5%	u	-1.6%	u
CC(C)CC(O)C(=O)Nc1cc(C(F)(F)F)ccc1Cl (centres undefined)	x	x	-6.1%	x	-5.7%	x
Cc1ccc(NC(=O)COc2ccccc2CNC(C)(C)CC(C)(C)C)cc1	11.2µM*	22.4µM*	1.5%	u	15.3%	25.1µM*
CN1CCN(c2ncnc3c2ncn3[C@H]2CN(Cc3ccc(-c4ccccc4)cc3)C[C@@H](CO)O2)CC1	11.2µM*	u	x	u	x	u
CCOC(=O)N1CCN(C(=O)c2ccc(Cl)c(S(=O)(=O)N3CCOCC3)c2)CC1	-17.9%	i	-3.0%	1.5%	8.8%	-16.2%
O=C1NC(=S)S/C1=C\c1ccc(SCc2ccccc2)o1	-32.7%	i	u	-29.5%	20.6µM*	-6.6%
O=c1c2cc(NC(=S)NCCCN3CCC(Cc4ccccc4)CC3)ccc2nc2n1CCCCC2	15.8µM*	i	-16.1%	u	-26.9%	-12.3%[11.3 µM]
CN(C)c1ccc(C(CNC(=O)COc2ccc(Cl)cc2)N2CCCC2)cc1 (centres undefined)	-63.9%	u	-5.0%	u	-9.6%	x
Cc1cc(Cl)ccc1OCC(=O)N(Cc1sccc1C)C1CCS(=O)(=O)C1 (centres undefined)	-1.2%	x	-23.4%	x	u	x
COc1ccc2sc(-c3ccc(SC)cc3)c(-c3ccc(O)cc3)c2c1	12.6µM*	u	u	u	u	22.4µM*
CCCCCNc1nc(N2CCCC2)c2c(c1C#N)CCN(C)C2	22.4µM*	u	-8.3%	u	6.3%	-22.2%
O=C(c1ccco1)N(Cc1ccc(Cl)cc1)C1CCS(=O)(=O)C1 (centres undefined)	-20.7%	i	-1.3%	2.2%	25.9µM*	x
O=C(CN1C(=O)COc2ccccc2C1=O)c1ccc2c(c1)OCCO2	16.0%	u	-0.5%	5.7%	13.4%	x
SMILES	HepG2 tox	ATXN viability	A549 tox	TGFb inhibitor	Nrf2 inh	ATXN2 expr inh
COc1cc(NC(=O)c2cnc(N)o2)cc(C(=O)Nc2cccc(C(F)(F)F)c2)c1	-51.7%	20µM*	-14.7%	u	u	u
O=C(O)c1ccccc1C(=O)Nc1ccc(Oc2ccccc2)cc1	-6.4%	i	-3.9%	-8.6%	-2.1%	-1.9%
O=[N+]([O-])/C=C/c1cc2ccccc2[nH]1	20µM*	u	-6.9%	u	-8.3%	x
Cc1ccc(S(=O)(=O)NCc2ccccc2)cc1C(=O)N(C)Cc1ccccc1F	-14.7%	i	-2.9%	-31.8%	-14.7%	1.9%
CCOC(=O)C1=CN(Cc2ccco2)S(=O)(=O)NC1c1ccc(F)c(Cl)c1 (centres undefined)	-5.4%	i	0.8%	-19.0%	-5.2%	-4.3%
CCOC(=O)COc1ccc(/C=C/[N+](=O)[O-])c(OCC(=O)OCC)c1	-64.4%	10µM*	u	u	x	8.91µM*
COc1cc(/C=C/C(=O)c2ccc(NS(=O)(=O)c3ccc(C)cc3)cc2)ccc1OC(F)F	-40.8%	u	-1.9%	0.0%	3.5%	u
CC(C)(C)[N+]([O-])=Cc1ccc(S(=O)(=O)O)cc1S(=O)(=O)O	x	x	x	x	x	12.6%
Cc1ccc(C(C(=O)NC(C)(C)C)N(CC2CCCO2)C(=O)c2csnn2)cc1 (centres undefined)	-13.5%	i	4.8%	19.1%	-2.2%	-3.3%
CCOC(=O)c1cc(C(=O)NCc2ccc(Cl)cc2Cl)nn1C	-18.2%	i	-17.0%	-14.1%	20.6µM*	5.1%
O=C(Nc1ccc(Nc2ccncc2)cc1)c1ccc([N+](=O)[O-])cc1	17.8µM*	u	0.6%	17.8µM*	18.4µM*	x
CC(=O)c1cccc(NS(=O)(=O)c2ccc3[nH]c4c(c3c2)CCCCCC4)c1	-82.1%	u	-21.9%	u	x	-29.5%
CC(Sc1nc2ccccc2c(=O)n1C)C(=O)N(C)C1CCCCC1 (centres undefined)	-14.0%	u	-17.9%	-22.5%	18.4µM*	-23.2%
CCCCOC(=O)c1c(N)n(-c2ccc(OC)cc2OC)c2nc3ccccc3nc12	-8.3%	i	-1.4%	2.8%	4.3%	7.2%
O=S(=O)(NCC(c1ccco1)S(=O)(=O)c1cccs1)c1ccc(F)c(C(F)(F)F)c1 (centres undefined)	-40.9%	x	11.0%	4.47µM*	x	x
CCCCn1cnc2cc(NCc3ccncc3)ccc21	2.6%	i	-0.3%	-15.2%	-18.1%	4.3%

Source: PubChem
